Screening data (PubChem BioAssay)
The list is not random: actives were taken first. Their share in the collection is about 19%.
HT1080NT lethal – kills 2HG-producing HT-1080-NT fibrosarcoma cells. HT-1080-NT fibrosarcoma viability, CellTiter-Glo ATP luminescence, 48 h. Potency, µM (highest dose often 46.1 µM), for inactives: at the top dose activity, negative = less viability, hits mostly cytotoxic. actives 1.6% (n = 360,000). AID 686970;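 further: NT is the 2HG producing partner of a matched IDH1 knockdown line; potency means the concentration at half of the fitted maximal effect; 0% = DMSO-treated cells and -100% = media-only wells without cells; nearly all actives have a fitted effect of over 55% in size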
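HT-1080-NT fibrosarcoma cells (2HG-overproducing), 750 cells/well in RPMI with 5% FBS, dosed after 2 h and incubated 48 h at 37C. CellTiter-Glo luminescence normalized to DMSO and no-cell wells; concentration-response curves fitted and classed.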
TDP1 cell CPT – DT40-hTDP1 cell growth loss with CPT; chicken DT40 Tdp1-/-;hTDP1 cells + 20 nM CPT, ATP luminescence, 48 h; Potency, µM (doses to about 46.2 µM), for inactives: at the highest dose activity change, negative = growth inhibition, hits mostly inhibitors; actives 12% (n = 420,000); AID 686979; further: potency means the concentration at half of the fitted maximal effect; nearly all actives have a fitted effect of over 55% in size
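Chicken DT40 Tdp1-/- cells stably complemented with human TDP1 were seeded at 400 cells/well in medium containing 20 nM camptothecin, exposed to pin-transferred compounds, and grown at 37 °C for at least 48 hr. Viability was read as ATP luminescence.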
HT1080 IDH1KD tx – HT-1080 IDH1 knockdown cell toxicity (counter line). actives 2% (n = 360,000). HT-1080 IDH1 knockdown viability, ATP luminescence, 48 h. Potency, µM (series often up to 46.1 µM), inactives show at the top dose activity, negative = toxicity, most hits filed as cytotoxic;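 further: potency means the concentration at half of the fitted maximal effect; 0% = DMSO wells and -100% = cell-free medium wells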
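After a 2 h attachment period, IDH1KD HT-1080 cells took pin-transferred compound for 48 h at 37 °C; ATP-based luminescence after 10 min room-temperature reagent incubation reported viability.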
IL-1B inflam inh – inhibitors of inflammasome signaling (IL-1 beta secretion) | actives 4.7% (n = 360,000) | activity change, % at 57.5 µM | AID 743279 | THP-1 LPS/ATP IL-1B secretion, AlphaLISA, 16 h; active compounds read low; in the data active means activity change below about -50%; inconclusive means mostly about -30% to -49%
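THP-1 cells pretreated 1 hr with compounds (up to 57.5 uM final), then stimulated with LPS (250 ng/mL final) plus ATP (1.25 mM final); secreted IL-1B measured by AlphaLISA after 16 hr, decreased signal indicating inhibition.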
ELG1 repair inh – inhibitors of ELG1-dependent DNA repair in HEK293T cells; HEK293T ELG1-luciferase reporter, luminescence, 16 h; DNA damage induced by 5-fluorouridine; Potency, µM (titrated, usually from 46.1 µM), inactives show top-dose activity change, negative = inhibition, hits mostly inhibitors; actives 2.3% (n = 330,000); further: potency means the concentration at half of the fitted maximal effect; nearly all actives have a fitted effect of over 55% in size
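Reporter activity after DNA damage by 5-fluorouridine is monitored. Compound-treated cells incubate 16 hr at 37 °C, then ONE-Glo is added for 30 min before luminescence reading.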
DT40 TDP1 no CPT – qHTS for Inhibitors of human tyrosyl-DNA phosphodiesterase 1 (TDP1): qHTS in cells in absence of CPT; DT40 Tdp1-/- hTDP1 cells, no CPT, ATP luminescence, 48 h; Potency, µM (doses to about 46.2 µM), inactives show at the highest dose activity change, negative = growth inhibition, most hits filed as inhibitors; actives 15% (n = 420,000); AID 686978, 2013; further: potency means the concentration at half of the fitted maximal effect; nearly all actives have a fitted effect of over 55% in size
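Readout: luminescence from CellTiter-Glo after 30 min in the dark at RT. Cells: DT40 Tdp1-/- with stable hTDP1, 400/well. Exposure: compounds alone, ≥48 hr, 37 °C.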
The depositor's hits bear a star; ? = inconclusive; · = no result shown. Unless noted, the call rests on the fitted dose curve; in most records, active means well fitted curve in the direction sought with a large enough effect; inconclusive means small, poorly fitted or top-dose-only effect, or another doubt; inactive means no such curve, though single readings can be large; an effect the other way counts as inactive or inconclusive. Unless noted, on the % scale 0 is the no-effect control and ±100 the full control effect.

SMILES	HT1080NT lethal	TDP1 cell CPT	HT1080 IDH1KD tx	IL-1B inflam inh	ELG1 repair inh	DT40 TDP1 no CPT
O=C(Nc1ccc(Br)c2cccnc12)c1cccc2ccccc12	·	-14%	·	·	·	-18%
O=C(NCCCO)/C(=C\c1cn(-c2ccccc2)nc1-c1cccnc1)NC(=O)c1ccccc1	0%	-12%	-1%	-11	?	-28%
CCCN(C(=O)C1CCCN(c2ncnc3c2nc2n3CCCCC2)C1)c1ccc(F)cc1 (stereo not drawn)	6%	18µM*	8%	46	-18%	21µM*
COCCNc1nc(Oc2cccc(NC(C)=O)c2)c2sccc2n1	-2%	?	-5%	26	·	-23%
O=C(/C=C/c1ccc(S(=O)(=O)N2CCOCC2)cc1)NC(=S)NCCCn1ccnc1	-19%	?	?	-75*	?	?
COc1ccccc1NC(=O)NC1(C(=O)N2CCCCC2)CCCCC1	12%	-21%	5%	-76*	-4%	5%
Nc1sccc1C(=O)NC1CC1	22%	10%	17%	-4	·	-7%
NC(=O)c1sc2nc(-c3ccccc3)c3c(c2c1N)CCCC3	-7%	?	-1%	8	-9%	16µM*
Cc1cc(C(=O)Nc2cccc3ccccc23)c(C)o1	6%	23µM*	0%	-11	?	-22%
CN1CCN(c2ccc(NC(=O)c3ccc(Cl)cc3Cl)cc2)CC1	9%	1%	19%	0	?	5%
CCOC(=O)C1=CCC(c2ccc(N(CC)CC)cc2)N(S(=O)(=O)c2ccc(C)cc2)C1c1ccc([N+](=O)[O-])cc1 (stereo not drawn)	12%	7.3µM*	8%	23	·	6.5µM*
CCn1nnc2cc(C(=O)N3CCC(C(=O)OC)CC3)ccc21	6%	2%	1%	38	?	-2%
N#Cc1ccc(NC(=O)COC(=O)C2Cc3ccccc3CN2C(=O)c2ccccc2)cc1 (stereo not drawn)	-16%	9.2µM*	1%	-8	10µM*	16µM*
COc1ccc(S(=O)(=O)N2CCOCC2)cc1NC(=O)c1ccc(S(=O)(=O)N2CCCCC2)cc1	2%	12µM*	3%	-15	·	?
O=C(c1cccc(Cl)c1)N1CCC(=O)N(C(COCc2ccccc2)Cc2ccccc2)CC1 (stereo not drawn)	-15%	?	-4%	-5	?	?
CCN(CC)c1nc(C#N)cc(-c2ccc(OC)cc2)n1	?	8.2µM*	?	-9	?	10µM*
CN(C)CC(=O)N[C@@H]1CC[C@@H](CCNS(=O)(=O)c2ccccc2)O[C@@H]1CO	1%	5%	22%	-13	·	-3%
COc1ccc(C(=O)c2c(-c3ccc(OC)cc3)oc3ccc(-c4cc(OC)c(OC)c(OC)c4)cc23)cc1	8%	7.3µM*	4%	-11	·	9.2µM*
CC(CNC(=O)c1cc2cc(S(=O)(=O)N3CCCCC3)ccc2n1C)c1ccccc1 (stereo not drawn)	·	3.3µM*	·	·	·	12µM*
COc1ccc2c(c1)CCc1c-2n[nH]c1C(=O)NCCC(C)C	4%	?	?	-60*	?	?
C=C(CN(C)C)C(=O)c1ccc(OC2OC(COC(C)=O)C(OC(C)=O)C(OC(C)=O)C2OC(C)=O)cc1 (stereo not drawn)	?	0.46µM*	4.6µM*	-101*	·	0.58µM*
CC1(C(=O)Nc2cccc(Oc3ccccc3)c2)CCN1C1Cc2ccccc2C1 (stereo not drawn)	?	?	?	50	·	?
CCOC(=O)c1cnc2nc(C)[nH]n2c1=O	7%	-6%	6%	10	10%	9%
Cc1ccc(C(=O)N2c3ccccc3N=C(c3ccccc3)C2C(=O)NC(C)C)cc1 (stereo not drawn)	?	-25%	-28%	-1	·	?
CCCCNS(=O)(=O)c1ccc(NC(=O)Cc2ccc(OC)cc2)cc1	-1%	13µM*	-9%	36	?	7.3µM*
SMILES	HT1080NT lethal	TDP1 cell CPT	HT1080 IDH1KD tx	IL-1B inflam inh	ELG1 repair inh	DT40 TDP1 no CPT
CCn1c(=N)n(CCOc2ccc(Br)cc2)c2ccccc21	·	5.8µM*	·	·	·	5.2µM*
COc1ccc(OC)c(N(C(=O)c2ccco2)C(C(=O)NC2CCCC2)c2ccc(N3CCOCC3)cc2)c1 (stereo not drawn)	10%	2%	6%	-12	7%	-27%
CC(C)(C)C(c1nc2ccccc2[nH]1)n1c(-c2cc(Cl)cc(Cl)c2)nc2ccccc21 (stereo not drawn)	?	?	?	0	·	16µM*
CCOC(=O)C1=C(CSc2nc(-c3ccncc3)ccc2C#N)OC(N)=C(C#N)C1c1ccc(OC)cc1 (stereo not drawn)	1%	?	9%	-29	12%	16µM*
CCn1c(=O)c2cc(C(=O)N3CCCC3)sc2c2ccccc21	·	·	·	·	-12%	·
CCOC(=O)C1=C(CSc2nc(-c3ccncc3)ccc2C#N)OC(N)=C(C#N)C1c1cccnc1 (stereo not drawn)	16%	-17%	8%	?	?	?
COC(=O)C(Cc1c[nH]c2ccccc12)NC(=O)c1cccc(S(=O)(=O)N2CCCCC2)c1 (stereo not drawn)	-3%	-7%	2%	?	9%	-14%
COc1ccc(C(=O)N2CCCC(c3nc(-c4cc(OC)c(OC)c(OC)c4)no3)C2)cc1 (stereo not drawn)	-23%	21µM*	0%	0	7.3µM*	?
COc1cc(NC(=S)NCCC(c2ccccc2)c2ccccc2)c(OC)cc1Cl	-7%	9.2µM*	0%	0	-20%	18µM*
CC(=O)N1c2c(cc(Br)cc2S(=O)(=O)NCc2ccc3c(c2)OCO3)CC1C (stereo not drawn)	2%	8%	1%	12	?	-2%
CCCCn1c(N)c(N(C)C(=O)C2CC(=O)N(Cc3ccco3)C2)c(=O)[nH]c1=O (stereo not drawn)	-4%	-8%	0%	9	?	-6%
Cc1ccc(NC(=O)CN(C)C(=O)Cc2c(Cl)cccc2Cl)cc1	-14%	?	1%	1	5%	16µM*
Cc1cc(C)nc(SCc2ccc(F)cc2)n1	-10%	2%	11%	0	?	16%
O=C(Cn1ccc(C(F)(F)F)n1)N=Nc1c(O)[nH]c2ccccc12	-21%	6%	-8%	-3	5%	-20%
